Assay results from ChEMBL document CHEMBL3988442, “University of Dundee, Small-Polar-MMV Screening Library” (2021).

How the values were obtained:
[1] = molecular target: T1, Aspartate--tRNA(Asp/Asn) ligase (Mycobacterium tuberculosis (strain ATCC 25618 / H37Rv)) (UniProt P9WFW3); assay: Assay for Asp RNA synthetase-1 from Mycobacterium tuberculosis; assay type: functional; parameters: scale not given: direction of the effect not stated beside the values; conditions: 30 µM; also: in the data most compounds retested in dose-response had high values
T1 sequence (whole entry): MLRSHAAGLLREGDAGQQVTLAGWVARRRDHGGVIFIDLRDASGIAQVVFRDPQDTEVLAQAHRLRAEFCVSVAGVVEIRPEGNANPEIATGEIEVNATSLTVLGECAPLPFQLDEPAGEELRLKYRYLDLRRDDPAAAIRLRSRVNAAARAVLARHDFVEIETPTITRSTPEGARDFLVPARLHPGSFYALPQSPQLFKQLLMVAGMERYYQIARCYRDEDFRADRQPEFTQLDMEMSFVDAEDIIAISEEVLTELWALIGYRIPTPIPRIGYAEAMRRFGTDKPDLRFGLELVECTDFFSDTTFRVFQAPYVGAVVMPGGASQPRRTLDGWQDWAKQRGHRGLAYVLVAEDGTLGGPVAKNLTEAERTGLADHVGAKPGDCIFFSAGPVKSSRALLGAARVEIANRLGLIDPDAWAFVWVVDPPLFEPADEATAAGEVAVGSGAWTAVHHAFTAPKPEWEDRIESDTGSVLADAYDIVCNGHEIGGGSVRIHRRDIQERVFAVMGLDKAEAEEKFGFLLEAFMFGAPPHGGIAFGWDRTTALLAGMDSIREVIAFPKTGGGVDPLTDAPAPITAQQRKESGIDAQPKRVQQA

[2] = molecular target: Shiga toxin 2 (Escherichia coli O157:H7) (UniProt P09385+P09386); assay: E. coli 0.157:H7 Shiga Toxin SOP - stx2 screening assay; assay type: functional; parameters: scale not given: direction of the effect not stated beside the values; conditions: 30 µM

SMILES	Percent Effect [1] [%]	Percent Effect [2] [%]
CCCNC(=O)CCC(=O)Nc1ccc(-n2cncn2)c(F)c1	-1.12	5.57
OC1CCN(Cc2cc3c(cc2Br)OCCO3)CC1	2.56	-8.4
COCCN1CCC(Cc2cncc(-c3ccc(C(=O)O)cc3)n2)C1 (configuration not stated)	4.51	8.34
O=S(=O)(Cc1ccccc1)NCC1CCN(c2cnccn2)CC1	2.52	11.3
CC(C)(C)n1cc(C(=O)N2CCN(Cc3ccccc3F)CC2)cn1	-1.61	20.1
c1cnn(Cc2nnc3n2CCCN(CC2CCOCC2)C3)c1	2.52	18.5
Cn1cc(N2CC3(CCN(S(=O)(=O)C4CC4)C3)CC2=O)cn1 (configuration not stated)	-0.32	-17.6
CNc1nc(CNC(=O)Nc2cccc(F)c2)cs1	-1.08	-9.25
Cc1oc(-c2ccsc2)nc1CC(=O)NCCS(C)(=O)=O	12.7	-25.4
COc1c(C2CCCN2C(=O)c2cc(Cl)c[nH]2)c(C)nn1C (configuration not stated)	0.802	-13
CCn1cc(NC(=O)NCC(O)CN2CCc3ccccc3C2)cn1 (configuration not stated)	6.51	-38.6
COCC(=O)N1CC[C@H]2C[C@H](C)O[C@@H]2C1	-2.9	3.29
C1CC(NCc2nc(C3CC3)no2)CN(Cc2noc(C3CC3)n2)C1 (configuration not stated)	-2.94	13.3
O=C(NCC(=O)N1CCCCC1)c1ccc(Cl)cc1I	0.257	1.85
CCn1ccnc1CN1CCN(CCOc2ccccc2OC)CC1	-3.95	-17.6
CS(=O)(=O)N1CCC2(CN(C(=O)c3cccnc3)C2)C1	-2.07	-24.7
Cc1nnc(N2CC[C@H](OCC3CC3)[C@@H](Cc3ccccc3)C2)s1	9.93	-15.5
CC1CN(CC2CCCCC2)CCN1c1ccc2nncn2n1 (configuration not stated)	-1.32	-96.5
c1ccc(-c2noc(CN3CCc4cncnc4C3)n2)nc1	2.21	-24.6
CCS(=O)(=O)N1CCCc2ccc(NC(=O)Cc3ccc(F)cc3)cc21	3.34	7.51
Cn1cnnc1C1CCN(C(=O)CCCOc2ccccc2F)CC1	0.819	-1.48
c1cc(OCc2ccc3c(c2)OCO3)ccc1CNC1CC1	-1.47	-108
COc1c(CNC(c2ccc(F)cc2)c2nccn2C)c(C)nn1C (configuration not stated)	-6.01	-17.1
COC(=O)c1ccc2ccn(CC3CCNC3)c(=O)c2c1 (configuration not stated)	3.08	-45.4
CCN(Cc1nc2c(cnn2C)c(=O)[nH]1)c1cccc(Cl)c1	0.461	19.9
CC(C)COCC1CN(Cc2ccc3c(c2)OCO3)Cc2ncn(C)c21 (configuration not stated)	2.63	-19.1

SMILES	Percent Effect [1] [%]	Percent Effect [2] [%]
COc1ccc(CNCc2c(C)nn(C)c2N2CCOCC2)cc1	-0.115	14.4
CCc1nccn1C1CCCN(C(=O)c2ccc(C(=O)NC)nc2)C1 (configuration not stated)	2.25	2.77
CCc1ccc(S(=O)(=O)Nc2cc(OC)c(OC)cc2C(=O)O)s1	5.87	27.3
O=C(Cn1cccnc1=O)NC(Cc1cccs1)c1ccccn1 (configuration not stated)	-0.372	-0.987
O=C1CCC2(CCN(Cc3cc(F)cc(F)c3)CC2)CN1CCO	-0.529	6.69
O=C(CCN1CCOC(Cn2cccn2)C1)NC1CCCC1 (configuration not stated)	-1.67	-51.9
c1ccc(-c2nc(CNC3CCc4ncnn4C3)co2)cc1 (configuration not stated)	-3.79	-10.8
Cc1ccc(-c2cc(CN3CCOC(Cn4cncn4)C3)on2)cc1 (configuration not stated)	1.83	-14
O=C1CC2(CCN(c3nncs3)C2)CN1c1ccccc1 (configuration not stated)	2.1	-24.1
Cn1cc(CN2C[C@@H]3COC[C@]3(CNC(=O)c3ccsc3)C2)cn1	0.656	-3.31
O=S(=O)(NCC1(O)CCOc2ccccc21)c1cccs1 (configuration not stated)	-0.546	-8.71
COC(=O)c1ccc(N2CCN(C(=O)c3cc(C)on3)C(C)C2)cc1 (configuration not stated)	5.2	23.5
CSc1ncccc1C(=O)N1C[C@H]2CC[C@@H]1CN(c1ncccn1)C2	4.84	-56.4
Cc1nc2n(n1)CC(Nc1cc(C(F)(F)F)nc3ncnn13)CC2 (configuration not stated)	-5.49	-1.67
CC(C)c1cc(NC(=O)CN2CCNC(=O)C2)on1	2.59	-3.5
O=C1COC2(COCCN(Cc3ccsc3)C2)CN1c1ccc(F)cc1 (configuration not stated)	2.55	-4.46
CC1CCCN(Cc2coc(-c3cccc(F)c3)n2)C1 (configuration not stated)	-10.1	7.24
CN1CCN(C(=O)c2cnc3c(cnn3C3CCCC3)c2)CC1	-4	-2.45
COC(=O)CC(c1ccc(OC)c(OC)c1)c1oc(C)cc(=O)c1O (configuration not stated)	-0.938	-7.17
CNC(=O)c1cnc(/C=C/c2cc(OC)c(OC)c(OC)c2)s1	-0.971	-44.8
Cc1occc1C(=O)N1CCC2(CC1)NC(=O)CC2c1cnn(C)c1 (configuration not stated)	-0.199	-2.15
COc1ccccc1OCC(=O)NS(=O)(=O)c1cc(F)ccc1F	0.145	-7.87
O=C(c1cnc(-c2ccco2)s1)N1CCCC1Cn1cccn1 (configuration not stated)	-5.14	-4.37
CC(C)S(=O)(=O)N1CCC(c2cc3n(n2)[C@@H](C(F)(F)F)C[C@@H](C)N3)C1 (some centres not stated)	-2.54	-27.2
CC(C)Oc1ncccc1CNC(=O)N1CCC(C(N)=O)C1 (configuration not stated)	-4.37	30.9
